In PubChem BioAssay (EPA / NIEHS):
Records with an inconclusive call do not appear. Activity calls are given as the source filed them. The calls were made as follows, unless noted: active = hit-call score of the fitted dose curve at least 0.9, where 1 is the maximum; inconclusive = response in the unintended direction; inactive = score below 0.9.

System: Thyroperoxidase (TPO), gene 54314
Test: CCTE_Simmons_AUR_rTPO: CCTE's Amplex UltraRed Assay for Thyroperoxidase (TPO) Inhibition, Simmons Lab (AID 2283662);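 as to AC50: potency for loss of signal meaning inhibition of peroxidase activity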
Method in brief: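 Rat thyroid microsomal TPO + 25 uM AUR in 200 mM K phosphate; cpd 5 nM–87.5 uM [final], 8 conc, 0.5% DMSO; 300 uM H2O2 starts rxn; 37C dark 30 min; endpoint FI 544/590 nm; n=3.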

Structure (SMILES) | AC50 | outcome
CN(C)c1ccc(O)c2c1C[C@H]1C[C@H]3[C@H](N(C)C)C(=O)C(C(N)=O)=C(O)[C@@]3(O)C(=O)C1=C2O | 0.607 µM (active) | 
CC(C)=CCCC(C)=CCCC(C)=CCO |  | inactive
CCCCCCCCCCCCCCCC(=O)OC[C@H](O)[C@H]1OC(=O)C(O)=C1O | 18.3 µM (active) | 
CSc1nc(NC2CC2)nc(NC(C)(C)C)n1 |  | inactive
CCCCCCCCCCCCCOS(=O)(=O)O | 42.6 µM (active) | 
Cc1ccc(C(C)C)cc1O |  | inactive
O=Nc1ccc(Nc2ccccc2)cc1 |  | inactive
O=c1cc(-c2ccccc2)oc2cc(O)cc(O)c12 | 23 µM (active) | 
Cc1ccc(O)c(C(C)(C)C)c1 | 20.6 µM (active) | 
CC(C)=CCCC(C)CC=O (stereo unspecified) |  | inactive
COc1ccc(O)cc1 | 8.4 µM (active) | 
c1ccc2c(c1)c1cccc3ccc4cccc2c4c31 |  | inactive
O=C(Cl)c1cccc(C(=O)Cl)c1 | 7 µM (active) | 
CCCCc1ccc(N)cc1 | 0.00854 µM (active) | 
c1ccc2[nH]ccc2c1 | 1.14 µM (active) | 
COc1cc(C(C)(C)C)c(O)c(C(C)(C)C)c1 | 2.32 µM (active) | 
CC(C)c1cccc(O)c1 | 25.9 µM (active) | 

System: not listed separately
Test: CCTE_Simmons_CellTiterGLO_HEK293T: Viability Assessment in CCTE's Assays for Thyroperoxidase (TPO) Inhibition, Simmons Lab (AID 2283665);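 as to AC50: cells exposed to compound for 24 h before readout; actives reduce ATP signal below DMSO vehicle meaning cytotoxicity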
Method in brief: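 Cytotoxicity counter-screen: human HEK293T cells in low-serum (1% FBS) medium receive test chemical, 5 nM to 87.5 uM final, for 24 h; ATP is quantified by luciferase luminescence.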

Structure (SMILES) | AC50 | outcome
CC(C)=CCCC(C)=CCCC(C)=CCO | 95 µM (active) | 
CCCCCCCCCCCCCCCC(=O)OC[C@H](O)[C@H]1OC(=O)C(O)=C1O | 74.2 µM (active) | 
CSc1nc(NC2CC2)nc(NC(C)(C)C)n1 |  | inactive
CCCCCCCCCCCCCOS(=O)(=O)O | 32.5 µM (active) | 
Cc1ccc(C(C)C)cc1O |  | inactive
O=Nc1ccc(Nc2ccccc2)cc1 | 84 µM (active) | 
O=c1cc(-c2ccccc2)oc2cc(O)cc(O)c12 |  | inactive
Cc1ccc(O)c(C(C)(C)C)c1 | 65.6 µM (active) | 
CC(C)=CCCC(C)CC=O (stereo unspecified) |  | inactive
COc1ccc(O)cc1 | 34.2 µM (active) | 
O=C(Cl)c1cccc(C(=O)Cl)c1 |  | inactive
CCCCc1ccc(N)cc1 | 17.4 µM (active) | 
c1ccc2[nH]ccc2c1 |  | inactive
COc1cc(C(C)(C)C)c(O)c(C(C)(C)C)c1 | 26.8 µM (active) | 
CC(C)c1cccc(O)c1 |  | inactive

Read-out: not listed separately
Test: CEETOX_H295R_MTT_cell_viability: Viability Assessment in the CeeTox HT-H295R MTT Assay (AID 2283718; active = hit-call score of the fitted dose curve at least 0.9, where 1 is the maximum; inactive = score below 0.9;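 as to AC50: curve fitted both ways so AC50 may mark viability loss or gain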)
Method in brief: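 H295R cells prestimulated 48 h with 10 uM forskolin, then exposed 48 h to test chemical (0.1% DMSO final). Viability by MTT (0.5 mg/ml, 4 h, 37 C), absorbance 570/650 nm; percent change versus DMSO, bidirectional fit.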

Structure (SMILES) | AC50 | outcome
CC(C)=CCCC(C)=CCCC(C)=CCO | 54.2 µM (active) | 
CSc1nc(NC2CC2)nc(NC(C)(C)C)n1 |  | inactive
C=CCOc1nc(OCC=C)nc(OCC=C)n1 |  | inactive
c1ccc(CCCc2ccccn2)cc1 |  | inactive
CC1(C)[C@H](C(=O)OCc2cccc(Oc3ccccc3)c2)[C@@H]1C=C(Cl)Cl |  | inactive
O=C(O)C[C@H](O)C[C@H](O)/C=C/c1c(C2CC2)nc2ccccc2c1-c1ccc(F)cc1 |  | inactive
Cc1ccc(C(C)C)cc1O |  | inactive
CC1CC(OC(=O)c2ccccc2O)CC(C)(C)C1 (stereo unspecified) |  | inactive
CC1COc2ccccc2N1C(=O)C(Cl)Cl (stereo unspecified) | 4.9 µM (active) | 
COc1cc2ncnc(Nc3cccc(Cl)c3)c2cc1OC |  | inactive
Cc1ccc2n[nH]nc2c1 |  | inactive
Cc1cccc(C)c1C |  | inactive
O=c1cc(-c2ccccc2)oc2cc(O)cc(O)c12 |  | inactive
Nc1ccc(F)c([N+](=O)[O-])c1 |  | inactive
C=CC(C)(C)O |  | inactive
NC(=O)Nc1ccc(Cl)cc1 |  | inactive
O=C(O)c1ccc([N+](=O)[O-])cc1 |  | inactive
Nc1cc([N+](=O)[O-])ccc1Cl |  | inactive
CC(C)c1cccc(O)c1 |  | inactive
